Laboratory results taken from ChEMBL document CHEMBL3988442, “University of Dundee, Small-Polar-MMV Screening Library” (2021).
Among all 48,000 compounds or so, about 13,000 (27%) showed an effect of 50% or more. The list shows a part of the results.

Tested on: Wolbachia pipientis
Assay: Anti-Wolbachia Cell-Based Screen
Format: functional
Set-up: scale not given: in the data most compounds retested in dose-response had high values
Details: 5 µM

Row | Structure (SMILES) | Percent Effect
1 | CCOCCCNCc1cc2c(C)cc(C)cc2n2c(=O)n(C)nc12 | 119.1%
2 | Cc1ccccc1-n1cc(-c2ccnc(N3CCCC(CN)C3)n2)cn1 (configuration not stated) | 108.9%
3 | CNC(=O)CS(=O)(=O)C1CCN(S(=O)(=O)c2c(F)cccc2F)CC1 | 3.089%
4 | Cc1cnn(CCC(=O)NS(=O)(=O)N2CCc3ccccc32)c1 | 5.056%
5 | N#Cc1c(F)cccc1N1CCN(S(=O)(=O)c2cccs2)CC1 | -7.537%
6 | CCc1oc(C(=O)N2CCCC(c3nnn[nH]3)C2)cc1C (configuration not stated) | -3.531%
7 | CN(C)c1ccc(CNC(=O)Nc2ccc(S(=O)(=O)C(F)F)cc2)cc1 | -8.512%
8 | OCCC1CN(c2ncnc3[nH]cnc23)CCN1Cc1cccs1 (configuration not stated) | 9.965%
9 | CC(C)C(=O)Nc1ncn(Cc2cccc(Br)c2)n1 | 13.22%
10 | CC(C)c1nc2n(n1)CC(Nc1ncnc3ccccc13)CC2 (configuration not stated) | -42.74%
11 | Cc1nnc(NCCc2coc(-c3ccccc3)n2)c(C#N)c1C | -1.856%
12 | CN(C)C(=O)c1ccc(CNC(=O)NCCN(C)C2CCCC2)cc1 | 0.2327%
13 | O=C([C@H]1CN(Cc2nccs2)C[C@H]2OCC[C@@H]12)N1CCCC1 | -16.26%
14 | O=C(C[S+]([O-])Cc1ccccc1F)N1CCc2sccc2C1 (configuration not stated) | 15.13%
15 | O=C(NCc1cc2n(n1)CCCNC2)C1(c2ccccc2)CCCCC1 | 0.555%
16 | O=C(NC[C@H]1OC[C@@H](NC(=O)C2CCCC2)[C@@H]1O)c1ccncc1 | 0%
17 | COc1ccccc1CC(=O)N1CCC(NCc2cccnc2)CC1 | -3.091%
18 | CC(C)N(C)C(=O)CN1CCCC(c2ccc(C(=O)O)cc2)C1 (configuration not stated) | 0.2821%
19 | CCOc1ccc(-c2ccnc(COc3ccccc3)n2)cc1C(=O)O | -3.347%
20 | COc1ncc(-c2nccn2C(C)CCn2cccn2)cn1 (configuration not stated) | -0.87%
21 | c1ccc(-c2nnc3n2CCN(c2nc(C4CC4)ns2)C3)cc1 | -0.2636%
22 | O=C(NCCC(=O)N1CCCc2ccccc21)c1cc(F)cc(F)c1 | 126.9%
23 | Cc1ccccc1CN1CCC(CNc2ncnc3c2CCNCC3)C1 (configuration not stated) | 119.4%
24 | Cc1cnn(C2CCCN(C(=O)c3ccnc(-n4ccnc4)c3)C2)c1 (configuration not stated) | 5.29%
25 | Cn1ccnc1C1CCN(C(=O)COCC(F)(F)C(F)F)CC1 | -2.138%
26 | CC(C)NC(=O)NCc1ccc(C(=O)NC(C)Cn2cccn2)cc1 (configuration not stated) | 146.4%

Row | Structure (SMILES) | Percent Effect
27 | CCOC(C)C(=O)NCc1cccc(CN2CCCCCC2)c1 (configuration not stated) | 0.5451%
28 | Oc1cccc(CNCC2CCCO2)c1 (configuration not stated) | 10.1%
29 | CCC(=O)N1CCC2(CC1)C(c1cccnc1)CC(=O)N2CCOC.O=C(O)C(F)(F)F (configuration not stated) | 110.5%
30 | C[C@H](NS(C)(=O)=O)C(=O)NCc1cc(-c2ccco2)n[nH]1 | 75.56%
31 | COCCN(C)C[C@@H]1CN(C(=O)c2cccc(Cl)c2)C[C@@H]1CO | 153.3%
32 | Cn1c(Cn2ccnc2)nnc1C1CCCN(Cc2ccncc2)C1 (configuration not stated) | -0.06506%
33 | O=C(C1=CC2(CCNCC2)c2ccccc21)N1CCCC1 | -0.6834%
34 | CCn1nc(CC(C)C)cc1C(=O)N1CC(N2CCCCC2C)C1 (configuration not stated) | 1.245%
35 | CCN(CC)C(=O)NCCc1ccn(-c2ccccc2)n1 | 134.9%
36 | CN(C)CCN1Cc2ncn(C)c2C(COCC(=O)N(C)C)C1 (configuration not stated) | 87.7%
37 | CN(C)CCNC(=O)c1ccc2ccc(N(C)CC3CC3)n2c1 | 115.7%
38 | Cn1cc(C(=O)NCCCN2CCCCCC2=O)c(-c2cccnc2)n1 | -24.83%
39 | Cc1nn(C)c2c(N3CCN(C(=O)C4CCC4)CC3)ncnc12 | 3.567%
40 | COc1cc(N(C)Cc2cc(C(C)(C)C)n[nH]2)ncn1 | -14.87%
41 | COCc1nc2cc3c(cc2c(=O)o1)OCCCO3 | -7.292%
42 | CC(O)CN(Cc1cccc(C(N)=O)c1)c1ccccc1 (configuration not stated) | -3.401%
43 | COc1cccc(NC(=O)N(CCC(F)(F)F)C[C@H](O)CO)c1 | -14.76%
44 | COC(=O)c1cccc2nc([C@H]3CCN(Cc4ccccc4)C3)oc12 | -1.952%
45 | CCN(CC)CC(=O)NCCc1csc(N2CCCC2)n1 | 7.841%
46 | O=C(c1cccc(O)c1)N1C[C@@H](CN2CCCCC2)[C@@H](CO)C1 | 36.38%
47 | Cc1nnsc1C(=O)N(C)Cc1nc(-c2ccccn2)no1 | -8.145%
48 | CCCN1Cc2ccccc2NC(=O)C12CCNC2 (configuration not stated) | 105.5%
49 | Cc1noc(CCNC(=O)C2CSCN2C(=O)C2CCCC2)n1 (configuration not stated) | 1.723%
50 | Cc1ccc2nc(C)cc(C(=O)N3C[C@H]4CCC[C@@]4(CO)C3)c2c1 | -30.24%
51 | CNS(=O)(=O)CC(=O)NC(C)Cc1ccc(-c2ccccc2)cc1 (configuration not stated) | -4.402%
52 | O=C(Nc1cc(F)ccc1OCC1CCCO1)c1ccccn1 (configuration not stated) | -3.019%

Row | Structure (SMILES) | Percent Effect
53 | COCc1nc(CN2CC(C)(c3ccccc3)CCC2=O)no1 (configuration not stated) | 5.849%
54 | COc1ccc(NC(=O)N(C)Cc2ccco2)cn1 | 3.036%
55 | Cc1ccc(C)c(Oc2ccc(CNC(=O)C3CCC(=O)N3)cn2)c1 (configuration not stated) | -2.356%
56 | O=C(C[C@@H]1COC[C@H]2CN(Cc3ccc(F)cc3)C[C@@H]12)N1CCOCC1.O=C(O)C(F)(F)F | 19.83%
57 | Cc1nc(CN(C)S(=O)(=O)c2ccccc2Br)no1 | 4.725%
58 | CSCC(C)(O)CNC(=O)c1ccc(Br)cc1F (configuration not stated) | 2.874%
59 | NC(=O)COc1ccc(CN2CCC3(CC2)[C@H](O)C[C@@H]3O)cc1Cl | 17.24%
60 | CC(C)(C)c1cnc(CNc2cccc(Cn3cnnc3)c2)o1 | -22.9%
61 | COC(=O)C(NC(=O)c1ccc(N(C)C)nc1)c1ccccc1 (configuration not stated) | 15.6%
62 | Cc1nn(CC(=O)N2CCN(Cc3cccnc3)CC2)c(C)c1Cl | 2.693%
63 | COc1ccc(CNC(=O)NC2CCN(CC(F)F)CC2)cc1C | 8.282%
64 | COc1ccc2c(ccn2CCC(=O)Nc2n[nH]c(C(C)C)n2)c1 | 80.39%
65 | CN1[C@H](Cn2cncn2)C[C@@H]2CN(C3CCOCC3)CC[C@@H]21.O=C(O)C(F)(F)F.O=C(O)C(F)(F)F | 8.742%
66 | CCC(CC)c1nnc(NC(=O)N2CCC(C(N)=O)CC2)s1 | -0.6648%
67 | CCC(=O)NC1CCCN(C(=O)Nc2cc(-c3ccccc3)on2)C1 (configuration not stated) | -16.23%
68 | CCS(=O)(=O)NCCN1CCN(C(C#N)c2ccccc2)CC1 (configuration not stated) | 106.3%
69 | O=C(Oc1ccccc1)N1CCC(CNS(=O)(=O)c2cccnc2)CC1 | 12.7%
70 | O=S1(=O)CCC(c2nnc(-c3cnc4onc(C5CCCC5)c4c3)o2)C1 (configuration not stated) | -3.167%
71 | c1ccc(Cn2cncn2)c(CNCC2CNc3ccnn3C2)c1 (configuration not stated) | 4.151%
72 | N#Cc1ccc(NCc2cc3n(n2)CCCN(C(=O)C2CCC2)C3)nc1 | 102.7%
73 | CCc1ccc(C2CC(=O)Nc3c2c(=O)n(C)c2ncnn32)cc1 (configuration not stated) | 109.5%
74 | COc1ncc(CN2C[C@@H]3C[C@@H](O)CN3C[C@@H]2Cc2ccccc2)cn1 | 106.8%
75 | CC(C)(C)c1nnc(NCC(=O)N2CCc3sccc3C2)s1 | 0.7468%
76 | CC(C)NC(=O)c1nnn(-c2cccc(C(F)(F)F)c2)c1N | 5.987%
77 | CC1CCc2nc(O)c(C(=O)NCCN(C)C)cc2C1 (configuration not stated) | 7.628%
78 | Cc1cnn(CC2CCCN2CC(=O)Nc2cc(C(C)C)no2)c1 (configuration not stated) | 129.6%

Row | Structure (SMILES) | Percent Effect
79 | Cc1nc(-c2ccccc2)ccc1C(=O)N1CCn2c(C)nnc2C1 | -4.566%
80 | COc1ccccc1N1CCN(C(=O)CCn2ccnc2C)CC1(C)C | 3.273%
81 | Fc1ccc2nc([C@H]3CCNC3)[nH]c2c1 | -0.4881%
82 | Cc1cccc(NC(=O)Cc2cnc3n(C)c(=O)[nH]c(=O)n23)c1 | 101.4%
83 | Cc1ccc(CN2CCOCC2)cc1NCc1ccsc1 | -9.351%
84 | COC(=O)c1ccc(NC(=O)NC2CCc3[nH]ncc3C2)cc1 (configuration not stated) | -3.404%
85 | CCCn1ccnc1CN1CCCC1c1ccccn1 (configuration not stated) | 6.189%
86 | CC1=C(C#N)C(=O)NC(=O)/C1=C\c1c(C)nn(-c2ccc(Cl)cc2)c1O | 109.3%
87 | O=C(NCc1cnn(-c2ccc(F)cc2F)c1)C1CCCO1 (configuration not stated) | 2.744%
88 | CN(Cc1ccccc1)c1ncccc1CNC1CCCC1 | -55.14%
89 | O=C(NCCOCCO)[C@@]12CNC[C@@H]1CN(C1CCCC1)C2 | -7.865%
90 | O=C(O)C(F)(F)F.O=C(O)C(F)(F)F.c1cnn(CCCO[C@@H]2CC[C@H]3[C@H]2OCCN3CC2CC2)c1 | 100.5%
91 | Cc1nc2ccccn2c1CN1C[C@@H](CN2CCOCC2)[C@@H](CO)C1 | -3.894%
92 | O=C(O)C(F)(F)F.O=S1(=O)NCC2(CCN(c3ncccn3)CC2)COc2ccccc21 | 7.267%
93 | CNc1cc(CCNS(=O)(=O)c2ccccc2)nc(-c2ccccn2)n1 | 105%
94 | CC(C)(C)c1coc([C@@H]2COCCN2Cc2csnn2)n1 | -9.121%
95 | CCc1nc(C2CCCN2C(=O)CCc2c(C)noc2Cl)no1 (configuration not stated) | 102.7%
96 | COc1cccc(CN2C[C@@H]3COC[C@]3(CNC(=O)C3CC3)C2)c1.O=C(O)C(F)(F)F | 100.6%
97 | COc1cc(CNCC2CNc3ccnn3C2)ccn1 (configuration not stated) | 104.7%
98 | CCS(=O)(=O)c1ccc2oc([C@H]3CCN(Cc4ccncc4)C3)nc2c1 | -3.63%
99 | CC(=O)N1CCCC1c1nc(C)cc(-c2ccc(F)cc2)n1 (configuration not stated) | 79.53%
100 | Cc1nc2c(c(NC(C)C)n1)CCN(C(=O)c1cc[nH]n1)CC2.O=C(O)C(F)(F)F | -4.947%
101 | CC1CCCN(Cc2coc(-c3cccc(F)c3)n2)C1 (configuration not stated) | -1.096%
102 | Cc1ccc(CCNC(=O)N2CCC(Cc3cnn(C)c3)C2)cn1 (configuration not stated) | 129.7%
